Measurements taken from PubChem BioAssay (NCATS).
Records with an inconclusive call do not appear. Active and inactive are the calls of the source. Unless noted, calls follow the shape of the dose curve; as a rule, active = well fitted curve in the direction sought with a large enough effect; inconclusive = small, poorly fitted or top-dose-only effect, or another doubt; inactive = no such curve, though single readings can be large; an effect the other way counts as inactive or inconclusive.

What was measured:
[1] = target: Lysosomal acid glucosylceramidase (Homo sapiens) (UniProt P04062); test: Glucocerebrosidase-p2 (AID 348; in the data active = potency below about 10 µM; also: potency is read from the fitted curve at half-maximal effect); details: purified GBA, blue fluorogenic substrate, 40 min
Procedure, shortened: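 Compounds titrated from 0.6 nM upwards against 0.2 nM enzyme in pH 5.9 citric acid/KH2PO4, taurocholate, tween-20; blue fluorogenic substrate 80 uM, 40 min room temperature, stopped and read Ex 365/Em 440 for AC50.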

[2] = AP1 Signaling Pathway (AID 357; active = well fitted curve in either direction with a large enough effect, not every such curve was filed as active;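 also: ME-180 reporter cells stimulated with EGF at its EC50 level; % is scaled to controls: 0 for no effect and ±100 for the full control effect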); details: ME-180 AP-1-bla reporter, EGF-induced, beta-lactamase ratio, 5 h; at 7.69 µM (top of the series) unless noted
Procedure, shortened: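 Cells are seeded overnight, exposed to compound titrations and an EC50 level of EGF for 5 hours at 37 °C, then loaded with CCF4 dye for 2.5 hours. Beta-lactamase activity under the AP-1 element is read as a blue/green ratio.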

[3] = target: Cytochrome P450 1A2 (Homo sapiens) (UniProt P05177); test: p450-cyp1a2 (AID 410; calls by dose curve; also: potency is read from the fitted curve at half-maximal effect;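 as to activity change, negative = inhibition: -100% = full effect of reference inhibitor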); details: recombinant CYP1A2, luciferin-ME demethylation, luminescence; series mostly up to 57 µM
Procedure, shortened: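 Human CYP1A2 (20nM) demethylated Luciferin-ME at its Km (100uM) in 100mM KPO4. After 10 min compound preincubation, NADPH regeneration ran the reaction 60 min at room temperature. Luciferin was read by luminescence, normalized to 57 uM furafylline.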

[4] = NFAT Signaling Pathway (AID 444; active = well fitted curve in either direction with a large enough effect, not every such curve was filed as active;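 also: carbachol stimulus at about its EC50 of 1 µM final; % is scaled to controls: 0 for no effect and ±100 for the full control effect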); details: Jurkat NFAT-bla M1, carbachol, beta-lactamase ratio, 5 h; at 7.69 µM (top of the series) unless noted
Procedure, shortened: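 Jurkat cells with NFAT-driven β-lactamase reporter and co-expressed M1 receptor, stimulated with carbachol (final 1 uM, ~EC50), compound titration, 5 h at 37 °C. CCF4 loaded 1 h at RT; 460/530 nm ratio gave %activity and AC50.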

[5] = Stat Signaling Pathway (AID 446; active = well fitted curve in either direction with a large enough effect, not every such curve was filed as active;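 also: ME-180 cervical cancer cells given 40 pM IL-6 alongside compound; SIE-controlled beta-lactamase reporter measured as 460/530 nm FRET emission ratio; % is scaled to controls: 0 for no effect and ±100 for the full control effect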); details: ME-180 SIE beta-lactamase reporter, IL-6 stimulated, 5 h; at 7.69 µM (top of the series) unless noted
Procedure, shortened: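 ME-180 SIE-bla cells; overnight plating; cpd + IL-6 40 pM, 5 h, 37 C; LiveBLAzer 2.5 h RT; 460/530 nm emission ratio. Normalized to 300 pM IL-6 and 125 nM JAK inhibitor controls.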

[6] = target: Glucocorticoid receptor (Homo sapiens) (UniProt P04150); test: GR-GFP Redistribution (AID 450;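 active = compounds whose dose series gives a full or clear partial fitted curve of increased nuclear translocation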; also: potency is read from the fitted curve at half-maximal effect); details: U2OS GR-GFP nuclear translocation, laser cytometry, 2 h
[7] = target: Glucocorticoid receptor (Homo sapiens) (UniProt P04150); test: GR-EFC Redistribution (AID 451; calls by dose curve; also: potency is read from the fitted curve at half-maximal effect); details: CHO-K1 GR-EFC translocation, beta-gal luminescence, 2 h
Procedure, shortened: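 CHO-K1 cells expressing nuclear EA and GR-ED fragments of b-gal; compounds titrated up to 46 uM final, 2 h at 37 C. GR nuclear translocation read as complemented b-gal luminescence after 1 h RT detection.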

[8] = target: Cytochrome P450 2C9 (Homo sapiens) (UniProt P11712); test: qHTS Assay for Inhibitors and Substrates of Cytochrome P450 2C9 (AID 883); details: recombinant CYP2C9, luciferin-H luminescence, 60 min; series mostly up to 57.1 µM; also: nearly all actives have a fitted effect of over 60% in size; also: potency is read from the fitted curve at half-maximal effect
Procedure, shortened: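 Human CYP2C9 (10nM) with Luciferin-H at 100uM (its KM) in 25mM KPO4; compound preincubated 10 min at 37C, then NADPH regeneration for 60 min at 37C. Luciferin read by luminescence after detection reagent; normalized to 57uM sulphaphenazole as full inhibition.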

[9] = target: Cytochrome P450 3A4 (Homo sapiens) (UniProt P08684); test: qHTS Assay for Inhibitors and Substrates of Cytochrome P450 3A4 (AID 884); details: recombinant CYP3A4, Luciferin-PPXE luminescence; series mostly up to 57.1 µM; also: potency is read from the fitted curve at half-maximal effect; nearly all actives have a fitted effect of over 50% in size
Procedure, shortened: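 20 nM human CYP3A4 with 25 uM Luciferin-PPXE (at KM) in 200 mM KPO4, preincubated 10 min with compound; NADPH regeneration started a 60 min RT reaction. Luciferin detected by luminescence, normalized to 57 uM ketoconazole as full inhibition.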

[10] = target: Cytochrome P450 3A4 (Homo sapiens) (UniProt P08684); test: qHTS Assay for Activators of Cytochrome P450 3A4 (AID 885); details: recombinant CYP3A4, Luciferin-PPXE luminescence, 60 min; series mostly up to 57.1 µM; also: nearly all actives have a fitted effect of over 65% in size
Procedure, shortened: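 20nM CYP3A4 + 25uM Luciferin-PPXE (=KM), 200mM KPO4; cpd 10 min RT; NADPH regen, 60 min RT; stop w/ detection buffer, 20 min; luminescence. Normalized to 57 uM ketoconazole.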

[11] = target: Cytochrome P450 2C19 (Homo sapiens) (UniProt P33261); test: qHTS Assay for Inhibitors and Substrates of Cytochrome P450 2C19 (AID 899); details: recombinant CYP2C19, luciferin-H EGE luminescence; series mostly up to 57.1 µM; also: nearly all actives have a fitted effect of over 60% in size; also: potency is read from the fitted curve at half-maximal effect
Procedure, shortened: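 5 nM human CYP2C19 with 10uM Luciferin-H EGE (at KM) in 50mM KPO4, compound preincubated 10 min at 37C, then NADPH regeneration for 60 min at 37C. Luciferin read by luminescence after detection reagent; normalized to 57uM ketoconazole as full inhibition.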

[12] = qHTS Assay for Lipid Storage Modulators (AID 1519; calls by dose curve); details: Drosophila S3 cells, BODIPY lipid droplet/cell ratio, laser cytometry, cells loaded with oleic acid; for activity change, negative = inhibition: at 57.5 µM (top of the series)
Procedure, shortened: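 Cells seeded at 5,000 per well were treated with compounds over a concentration series and loaded with oleic acid (400 uM, as added). Lipid droplet fluorescence (488 nm excitation, 500-530 nm channel) was read by laser-scanning cytometry and normalized to 20 uM Triacsin C.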

[13] = target: Dual specificity protein kinase CLK4 (Homo sapiens) (UniProt Q9HAZ1); test: qHTS Assay for Inhibitors of CDC-like Kinase 4 (Kinase-Glo Assay) (AID 1770); details: recombinant Clk4, Kinase-Glo ATP depletion luminescence; series mostly up to 66.7 µM; also: % is scaled to controls: 0 for no effect and ±100 for the full control effect; nearly all actives have a fitted effect of over 65% in size
Procedure, shortened: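 25 nM Clk4 with 100 uM RS repeat peptide and 1 uM ATP (final) in Tris pH7.5, 10 mM MgCl2, 4.5 h at room temperature. Remaining ATP measured by Kinase-Glo luciferase luminescence.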

[14] = target: Dual specificity protein kinase CLK4 (Homo sapiens) (UniProt Q9HAZ1); test: qHTS Assay for Inhibitors of CDC-like Kinase 4 (ADP-Glo Assay) (AID 1771); details: recombinant CLK4, ADP-Glo luminescence; series mostly up to 80 µM; also: % is scaled to controls: 0 for no effect and ±100 for the full control effect; nearly all actives have a fitted effect of over 70% in size
Procedure, shortened: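 Clk4 (25 nM) was incubated 1 hr at room temperature with 100 uM RS repeat peptide and 1 uM ATP in buffer with 2 mM MgCl2, 0.5 mM EGTA, 2.5 mM DTT. ADP formed was quantified by ADP-Glo luminescence.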

[15] = target: Dual specificity protein kinase CLK4 (Homo sapiens) (UniProt Q9HAZ1); test: qHTS Assay for Inhibitors of CDC-like Kinase 4 (ADP-FP Assay) (AID 1795); details: Transcreener ADP fluorescence polarization; series mostly up to 50 µM;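 also: recombinant human CLK4 phosphorylating RS repeat peptide at 1 µM ATP; % is scaled to controls: 0 for no effect and ±100 for the full control effect; nearly all actives have a fitted effect of over 60% in size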
Procedure, shortened: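 Recombinant Clk4 (6.25 nM) phosphorylated 100 uM RS repeat peptide with 1 uM ATP in 25 mM Tris pH 7.5, 10 mM MgCl2, 0.5 mM EGTA, 2.5 mM DTT, 0.01% Triton X-100 for 1 h. ADP was detected by Transcreener ADP2 competitive fluorescence polarization after 30 min at room temperature.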

[16] = target: Ubiquitin carboxyl-terminal hydrolase 1 (Homo sapiens) (UniProt O94782); test: Inhibitors of USP1/UAF1: Pilot qHTS (AID 504865); details: purified USP1/UAF1, Ub-rhodamine cleavage fluorescence; series mostly up to 54.9 µM;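 also: rhodamine fluorescence freed from ubiquitin-rhodamine substrate followed over time; top concentration of the series differs between compounds; % is scaled to controls: 0 for no effect and ±100 for the full control effect; nearly all actives have a fitted effect of over 35% in size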
Procedure, shortened: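 USP1/UAF1 complex at 1 nM preincubated 15 min at room temperature with compound, then Ub-Rho substrate added at 150 nM final. Fluorescence (480/540 nm) read kinetically in 50 mM HEPES pH 7.8, 0.5 mM EDTA, 1 mM TCEP, 0.1 mg/ml BSA, 0.01% Tween-20.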

[17] = Primary qHTS for small molecule stabilizers of the endoplasmic reticulum resident proteome: Secreted ER Calcium Modulated Protein (SERCaMP) assay (AID 1508630); details: SH-SY5Y GLuc-SERCaMP (Gaussia luciferase released on ER calcium loss) secretion, thapsigargin, luminescence; series mostly up to 38.4 µM; also: % is scaled to controls: 0 for no effect and ±100 for the full control effect
Procedure, shortened: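 GLuc-SERCaMP-expressing SH-SY5Y cells, pretreated 16 h with compound, are challenged with thapsigargin to empty ER calcium stores; after 4 h, coelenterazine is added directly to the medium and luminescence is imaged.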

[18] = target: Mitogen-activated protein kinase 10 (Mus musculus) (UniProt Q61831); test: JNK3 AlphaScreen Assay (AID 530; active = well fitted curve in either direction with a large enough effect, not every such curve was filed as active); details: JNK3 lysate, c-Jun phosphorylation; series mostly up to 57.1 µM
Procedure, shortened: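 qHTS format: compounds tested as titrations against IL-1beta/TNF-alpha-activated HepG2 lysate JNK3 with biotin-GST-cJun substrate and 10 uM ATP at room temperature. Loss of anti-phospho-cJun AlphaScreen signal indicates inhibition.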

[19] = qHTS Assay for Identification of Small Molecule Agonists for Hypoxia Response Element Signaling Pathway (AID 914; active = well fitted activation curve with a large enough effect in the signal ratio, with a control signal flat, not every such curve was filed as active; the % refers to the signal ratio; also: % of control where 0% means no effect); details: ME-180 (cervical carcinoma) HRE-bla reporter, beta-lactamase ratio, CoCl2, 17 h; activation: stronger effect = higher value
Procedure, shortened: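 qHTS titration; ME-180 HRE-bla cells; EC50 CoCl2 co-treatment, 17 h at 37 degrees Celsius; CCF4 dye, ex 405nm, em 460nm and 530nm; %Activity from ratio; AC50.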

[20] = target: 3',5'-cyclic-AMP phosphodiesterase 4B (Homo sapiens) (UniProt Q07343); test: qHTS Assay for Inhibitors of PDE-IV (AID 607; active = well fitted activation curve with a large enough effect in the main read-out, with a control signal flat, not every such curve was filed as active; also: % of control where 0% means no effect); details: HEK293 ACTOne CNG channel cells, membrane potential fluorescence; series mostly up to 22.9 µM
Procedure, shortened: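 ACTOne HEK293 cells carry a modified cAMP-gated CNG channel and express endogenous PDE4; plated 1000 cells/well, compounds up to 22.9 uM final. Membrane-potential dye fluorescence (ex 535/em 590) was read; parental cells received 10 uM forskolin + 100 uM RO 20-1724.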

[21] = measured here: cell count channel max response
[22] = measured here: lipid channel max response

Cytochrome P450 2C9 (Homo sapiens), sequence (P11712 whole entry, looked up): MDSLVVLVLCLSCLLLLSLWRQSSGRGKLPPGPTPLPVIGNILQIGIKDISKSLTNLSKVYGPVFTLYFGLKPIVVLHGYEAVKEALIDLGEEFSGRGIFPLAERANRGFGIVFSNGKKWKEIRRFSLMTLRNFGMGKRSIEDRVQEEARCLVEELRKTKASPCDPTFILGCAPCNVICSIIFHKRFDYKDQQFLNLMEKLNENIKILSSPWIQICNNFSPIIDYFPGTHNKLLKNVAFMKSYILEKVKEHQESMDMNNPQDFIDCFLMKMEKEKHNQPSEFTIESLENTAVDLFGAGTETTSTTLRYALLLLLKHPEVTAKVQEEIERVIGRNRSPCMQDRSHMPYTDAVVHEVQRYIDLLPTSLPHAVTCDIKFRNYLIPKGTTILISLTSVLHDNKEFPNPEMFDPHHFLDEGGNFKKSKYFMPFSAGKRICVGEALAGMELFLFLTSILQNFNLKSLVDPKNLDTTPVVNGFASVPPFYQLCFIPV
Ubiquitin carboxyl-terminal hydrolase 1 (Homo sapiens), sequence (O94782 whole entry, looked up): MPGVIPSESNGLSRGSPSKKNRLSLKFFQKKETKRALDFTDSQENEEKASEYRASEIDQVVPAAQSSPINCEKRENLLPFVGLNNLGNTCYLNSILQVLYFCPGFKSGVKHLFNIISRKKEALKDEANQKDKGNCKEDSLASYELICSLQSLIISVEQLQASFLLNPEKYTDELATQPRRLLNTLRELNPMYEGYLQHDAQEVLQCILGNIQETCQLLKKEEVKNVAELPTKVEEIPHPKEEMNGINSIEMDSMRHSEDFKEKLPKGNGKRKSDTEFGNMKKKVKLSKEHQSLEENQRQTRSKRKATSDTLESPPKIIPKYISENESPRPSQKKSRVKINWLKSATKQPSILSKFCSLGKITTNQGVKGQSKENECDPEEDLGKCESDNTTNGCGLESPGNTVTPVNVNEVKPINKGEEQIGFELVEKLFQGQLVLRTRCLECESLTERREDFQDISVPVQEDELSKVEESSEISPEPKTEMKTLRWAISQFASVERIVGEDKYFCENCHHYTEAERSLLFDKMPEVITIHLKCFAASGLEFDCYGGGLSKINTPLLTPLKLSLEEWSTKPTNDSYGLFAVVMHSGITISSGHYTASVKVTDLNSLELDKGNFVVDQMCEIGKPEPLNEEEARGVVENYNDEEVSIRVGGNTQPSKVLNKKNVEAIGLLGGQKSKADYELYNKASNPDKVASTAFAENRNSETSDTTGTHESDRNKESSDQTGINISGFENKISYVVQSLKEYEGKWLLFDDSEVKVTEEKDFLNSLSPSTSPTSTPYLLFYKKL
Cytochrome P450 1A2 (Homo sapiens), sequence (P05177 whole entry, looked up): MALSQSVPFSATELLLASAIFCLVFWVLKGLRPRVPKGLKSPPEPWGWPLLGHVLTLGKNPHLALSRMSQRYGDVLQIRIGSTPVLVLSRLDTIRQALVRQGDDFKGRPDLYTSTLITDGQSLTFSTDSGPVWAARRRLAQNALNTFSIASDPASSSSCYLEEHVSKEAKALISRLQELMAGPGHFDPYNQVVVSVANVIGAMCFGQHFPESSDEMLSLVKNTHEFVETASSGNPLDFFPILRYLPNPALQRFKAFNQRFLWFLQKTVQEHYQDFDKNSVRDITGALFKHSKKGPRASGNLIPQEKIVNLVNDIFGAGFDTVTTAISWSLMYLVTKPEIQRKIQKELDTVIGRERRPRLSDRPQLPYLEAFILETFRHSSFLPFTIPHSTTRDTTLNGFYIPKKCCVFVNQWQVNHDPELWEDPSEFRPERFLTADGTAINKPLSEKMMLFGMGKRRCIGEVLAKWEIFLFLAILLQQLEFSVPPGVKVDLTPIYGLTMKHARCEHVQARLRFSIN
Lysosomal acid glucosylceramidase (Homo sapiens), sequence (P04062 whole entry, looked up): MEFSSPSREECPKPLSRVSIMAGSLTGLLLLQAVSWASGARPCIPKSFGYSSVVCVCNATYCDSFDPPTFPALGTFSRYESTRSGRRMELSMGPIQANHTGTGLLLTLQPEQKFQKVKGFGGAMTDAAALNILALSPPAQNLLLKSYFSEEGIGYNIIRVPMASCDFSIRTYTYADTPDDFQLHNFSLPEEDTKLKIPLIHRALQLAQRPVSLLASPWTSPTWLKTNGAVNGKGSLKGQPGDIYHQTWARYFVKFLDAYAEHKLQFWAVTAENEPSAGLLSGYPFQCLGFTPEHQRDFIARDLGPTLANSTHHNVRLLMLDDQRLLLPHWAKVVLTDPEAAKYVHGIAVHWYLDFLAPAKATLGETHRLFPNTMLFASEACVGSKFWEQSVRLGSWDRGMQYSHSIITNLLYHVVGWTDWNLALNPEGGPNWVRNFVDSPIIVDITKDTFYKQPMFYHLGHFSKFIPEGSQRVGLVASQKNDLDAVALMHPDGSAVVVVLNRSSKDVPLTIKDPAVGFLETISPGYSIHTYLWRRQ
Cytochrome P450 3A4 (Homo sapiens), sequence (P08684 whole entry, looked up): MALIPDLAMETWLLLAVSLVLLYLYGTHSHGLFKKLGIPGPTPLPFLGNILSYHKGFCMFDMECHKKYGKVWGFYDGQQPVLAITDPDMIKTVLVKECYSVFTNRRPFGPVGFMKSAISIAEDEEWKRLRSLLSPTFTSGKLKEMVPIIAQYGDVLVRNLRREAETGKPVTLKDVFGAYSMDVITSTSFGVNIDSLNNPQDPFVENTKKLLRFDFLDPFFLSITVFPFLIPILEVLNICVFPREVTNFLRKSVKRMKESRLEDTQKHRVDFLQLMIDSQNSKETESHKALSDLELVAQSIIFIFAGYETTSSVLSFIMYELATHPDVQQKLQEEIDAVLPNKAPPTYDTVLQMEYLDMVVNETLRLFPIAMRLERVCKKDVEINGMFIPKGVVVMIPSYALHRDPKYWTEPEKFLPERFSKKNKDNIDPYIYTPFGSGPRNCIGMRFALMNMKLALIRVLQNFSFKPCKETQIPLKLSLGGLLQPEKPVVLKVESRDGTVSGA
Dual specificity protein kinase CLK4 (Homo sapiens), sequence (Q9HAZ1 whole entry, looked up): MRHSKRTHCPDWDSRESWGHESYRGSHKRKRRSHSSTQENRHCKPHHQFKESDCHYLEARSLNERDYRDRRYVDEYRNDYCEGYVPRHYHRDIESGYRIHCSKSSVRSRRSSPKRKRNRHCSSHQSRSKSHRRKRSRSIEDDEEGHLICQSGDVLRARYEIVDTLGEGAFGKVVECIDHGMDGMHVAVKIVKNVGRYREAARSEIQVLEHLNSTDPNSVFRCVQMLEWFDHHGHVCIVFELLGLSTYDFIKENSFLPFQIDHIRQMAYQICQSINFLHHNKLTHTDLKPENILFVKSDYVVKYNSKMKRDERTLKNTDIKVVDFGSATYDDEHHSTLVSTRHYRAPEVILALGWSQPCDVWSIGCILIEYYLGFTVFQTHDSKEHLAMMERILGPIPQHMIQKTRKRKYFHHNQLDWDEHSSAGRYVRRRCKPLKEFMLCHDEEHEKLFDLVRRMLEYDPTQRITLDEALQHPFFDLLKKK
Glucocorticoid receptor (Homo sapiens), sequence (P04150 whole entry, looked up, the tested form may be a part): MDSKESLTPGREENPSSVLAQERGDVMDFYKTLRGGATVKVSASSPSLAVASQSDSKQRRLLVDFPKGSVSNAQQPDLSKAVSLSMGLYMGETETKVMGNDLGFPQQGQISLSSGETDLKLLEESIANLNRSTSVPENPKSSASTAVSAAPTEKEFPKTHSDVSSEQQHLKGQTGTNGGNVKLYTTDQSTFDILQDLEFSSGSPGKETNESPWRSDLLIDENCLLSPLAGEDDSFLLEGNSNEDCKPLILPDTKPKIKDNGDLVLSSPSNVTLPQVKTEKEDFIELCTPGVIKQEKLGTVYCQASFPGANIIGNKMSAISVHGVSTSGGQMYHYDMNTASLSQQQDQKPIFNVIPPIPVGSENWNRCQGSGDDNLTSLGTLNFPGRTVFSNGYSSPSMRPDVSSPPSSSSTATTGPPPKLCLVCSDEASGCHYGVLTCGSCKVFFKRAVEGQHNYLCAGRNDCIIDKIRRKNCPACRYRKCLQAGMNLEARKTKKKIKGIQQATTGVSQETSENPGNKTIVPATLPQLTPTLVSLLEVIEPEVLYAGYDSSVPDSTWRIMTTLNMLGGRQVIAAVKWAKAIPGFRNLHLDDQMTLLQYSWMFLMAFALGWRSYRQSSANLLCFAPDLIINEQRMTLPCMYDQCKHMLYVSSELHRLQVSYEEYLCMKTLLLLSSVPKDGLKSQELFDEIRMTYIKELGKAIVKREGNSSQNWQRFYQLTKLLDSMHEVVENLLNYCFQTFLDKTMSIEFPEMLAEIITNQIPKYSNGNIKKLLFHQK
Cytochrome P450 2C19 (Homo sapiens), sequence (P33261 whole entry, looked up): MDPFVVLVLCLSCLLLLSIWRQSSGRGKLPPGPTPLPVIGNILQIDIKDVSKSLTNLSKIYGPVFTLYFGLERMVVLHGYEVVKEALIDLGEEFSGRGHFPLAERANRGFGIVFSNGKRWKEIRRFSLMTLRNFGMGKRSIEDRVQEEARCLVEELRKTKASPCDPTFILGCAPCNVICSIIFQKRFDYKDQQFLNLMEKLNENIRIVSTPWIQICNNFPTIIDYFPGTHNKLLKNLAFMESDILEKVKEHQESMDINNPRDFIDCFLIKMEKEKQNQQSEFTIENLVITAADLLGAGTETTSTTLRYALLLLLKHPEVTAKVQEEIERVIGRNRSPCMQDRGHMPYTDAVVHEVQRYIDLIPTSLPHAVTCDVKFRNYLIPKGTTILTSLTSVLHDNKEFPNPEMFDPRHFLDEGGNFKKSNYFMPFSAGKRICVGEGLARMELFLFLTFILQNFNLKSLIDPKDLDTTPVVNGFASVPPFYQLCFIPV

Compound: O=c1c(CCc2ccccc2)nc2cncnc2n1Cc1ccc(F)cc1
- Potency [1]: > 11.4 µM (inactive)
- activity change, negative = inhibition [2]: -7.12% (inactive)
- Potency [3]: 10 µM (active)
- activity change, negative = inhibition [4]: -3.47% (inactive)
- activity, negative = inhibition [5]: -6.1% (inactive)
- Potency [6]: > 9.22 µM (inactive)
- Potency [7]: > 46 µM (inactive)
- Potency [8]: 7.94 µM (active)
- Potency [9]: 3.16 µM (active)
- Potency [10]: inactive
- Potency [11]: 6.31 µM (active)
- activity change, negative = inhibition [12]: 5.86% (inactive)
- max response [12, 21]: 18.7%
- max response [12, 22]: 23.1%
- Potency [13]: inactive
- Potency [14]: inactive
- Potency [15]: inactive
- Potency [16]: inactive
- Potency [17]: inactive

Compound: COc1ccccc1CCn1c(=O)c(-c2cccc(F)c2)nc2cncnc21
- Potency [1]: > 11.4 µM (inactive)
- activity change, negative = inhibition [2]: -14.2% (inactive)
- Potency [3]: 1.58 µM (active)
- activity change, negative = inhibition [4]: -17.1% (inactive)
- activity, negative = inhibition [5]: 3.83% (inactive)
- Potency [6]: > 9.22 µM (inactive)
- Potency [7]: > 46 µM (inactive)
- outcome [18]: inactive
- Potency [8]: 2.51 µM (active)
- Potency [9]: 3.16 µM (active)
- Potency [10]: inactive
- activation [19]: -1.08% (inactive)
- activity change, negative = inhibition [12]: 6.88% (inactive)
- max response [12, 21]: 18.2%
- max response [12, 22]: 19.8%
- Potency [13]: inactive
- Potency [14]: inactive
- Potency [15]: inactive
- Potency [16]: inactive
- Potency [17]: inactive

Compound: COc1ccc(Oc2ncc3nc(C)c(=O)n(-c4ccccc4)c3n2)cc1
- Potency [1]: > 11.4 µM (inactive)
- activity change, negative = inhibition [2]: -15.8% (inactive)
- Potency [3]: 7.94 µM (active)
- activity change, negative = inhibition [4]: -10.3% (inactive)
- activity, negative = inhibition [5]: -5.69% (inactive)
- Potency [7]: > 46 µM (inactive)
- outcome [18]: inactive
- Potency [20]: inactive
- Potency [9]: 5.01 µM (active)
- Potency [10]: inactive
- activity change, negative = inhibition [12]: 6.06% (inactive)
- max response [12, 21]: 10.7%
- max response [12, 22]: 17.1%
- Potency [13]: inactive
- Potency [14]: inactive
- Potency [15]: inactive
- Potency [16]: inactive
- Potency [17]: inactive

Compound: O=c1c(-c2ccc(F)cc2)nc2cnc(N3CCOCC3)nc2n1Cc1cccs1
- Potency [1]: > 11.4 µM (inactive)
- activity change, negative = inhibition [2]: 14.2% (inactive)
- Potency [3]: 12.6 µM (active)
- activity change, negative = inhibition [4]: 13.3% (inactive)
- activity, negative = inhibition [5]: 18.2% (inactive)
- Potency [6]: > 9.22 µM (inactive)
- Potency [7]: > 46 µM (inactive)
- outcome [18]: inactive
- Potency [20]: inactive
- Potency [10]: inactive
- activity change, negative = inhibition [12]: -1.08% (inactive)
- max response [12, 21]: 9.38%
- max response [12, 22]: 7.2%
- Potency [13]: inactive
- Potency [14]: inactive
- Potency [15]: inactive
- Potency [16]: inactive
- Potency [17]: inactive

Compound: COc1ccc(-n2c(=O)c(-c3cccs3)nc3cnc(N(C)C)nc32)cc1
- Potency [1]: > 11.4 µM (inactive)
- activity change, negative = inhibition [2]: -10.2% (inactive)
- Potency [3]: inactive
- activity change, negative = inhibition [4]: -4.88% (inactive)
- activity, negative = inhibition [5]: -9.54% (inactive)
- Potency [6]: > 9.22 µM (inactive)
- Potency [7]: > 46 µM (inactive)
- outcome [18]: inactive
- Potency [8]: inactive
- Potency [11]: inactive
- activity change, negative = inhibition [12]: 7.83% (inactive)
- max response [12, 21]: 19%
- max response [12, 22]: 25.4%
- Potency [13]: inactive
- Potency [14]: inactive
- Potency [15]: inactive
- Potency [16]: inactive
- Potency [17]: inactive
